Structures are written as SMILES. The source made the active and inactive calls. How the source made its calls: active means hit-call score of the fitted dose curve at least 0.9, where 1 is the maximum; inactive means score below 0.9.

Read-out in the assay: Interleukin-8 (IL8), CXCL8 (gene 3576)
In words: BSK_CASM3C_IL8: BioMAP Diversity Plus: CASM3C Assay for Interleukin-8 (IL8) Biomarker Activity (AID 2283042).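 Further: IL-8 protein level quantified by ELISA.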 Particulars: primary human coronary artery smooth muscle cells; actives raise or lower the signal.
As for `CN(C)C(=O)Nc1cccc(C(F)(F)F)c1`, the outcome was inactive. In the case of `COP(=O)(NC(C)=O)SC` (stereo unspecified), the result was inactive. Same read-out and setting: as for `CN(C)NC(=O)CCC(=O)O`, the entry is “inactive”; as for `C[Si](Cn1cncn1)(c1ccc(F)cc1)c1ccc(F)cc1`, “inactive”. With `CCCOCC(=Nc1ccc(Cl)cc1C(F)(F)F)n1ccnc1`, the result was inactive.

Take `CC1=NNC(=O)N(/N=C/c2cccnc2)C1`: the outcome was inactive. Still for that read-out and setting: as for `C#CCC1=C(C)C(OC(=O)C2C(C=C(C)C)C2(C)C)CC1=O` (stereo unspecified), the entry is “inactive”; as for `COP(=O)(OC)C(O)C(Cl)(Cl)Cl` (stereo unspecified), “inactive”; as for `COP(=O)(OC)SCn1c(=O)oc2cc(Cl)cnc21`, “inactive”. `CCOP(=S)(Oc1cnc(C(C)(C)C)nc1)OC(C)C` (stereo unspecified): the result was inactive. For the molecule `CNC(=O)ON=C(SC)C(=O)N(C)C`, the result was inactive.

In the case of `CCOP(=S)(OCC)SCCSCC`, the outcome was inactive. Still for that read-out and setting: as for `CNc1cnn(-c2cccc(C(F)(F)F)c2)c(=O)c1Cl`, the entry is “inactive”. With `CC1(C(=O)Nc2ccc(O)c(Cl)c2Cl)CCCCC1`, the result was inactive. Consider `CN1COCN(Cc2cnc(Cl)s2)C1=N[N+](=O)[O-]`, for which the result was inactive.

`CCCCSP(=O)(SCCCC)SCCCC`: the result was inactive.

As to `CC(C1CC1)C(O)(Cn1cncn1)c1ccc(Cl)cc1` (stereo unspecified), the outcome was inactive. On to `CC[C@H](C)[C@H]1O[C@]2(C=C[C@@H]1C)C[C@@H]1C[C@@H](C/C=C(\C)[C@@H](O[C@H]3C[C@H](OC)[C@@H](O[C@H]4C[C@H](OC)[C@@H](NC)[C@H](C)O4)[C@H](C)O3)[C@@H](C)/C=C/C=C3\CO[C@@H]4[C@H](O)C(C)=C[C@@H](C(=O)O1)[C@]34O)O2`, for which the half-maximal activity concentration (AC50) is 14.2 µM (active).

As for `CC(C)=CC1C(C(=O)OCN2C(=O)C3=C(CCCC3)C2=O)C1(C)C` (stereo unspecified), the outcome was inactive. With `CC(Oc1cccc(Cl)c1)C(=O)O` (stereo unspecified), the outcome was inactive. Still for that read-out and setting: as for `CCc1cccc(C)c1N(C(=O)CCl)C(C)COC` (stereo unspecified), the entry is “inactive”.

With `Cc1nn(-c2cc(NS(C)(=O)=O)c(Cl)cc2Cl)c(=O)n1C(F)F`, the outcome was inactive. As for `N#CSCSC#N`, the AC50 is 16.1 µM (active). Take `Cc1ccn2nc(S(=O)(=O)Nc3c(F)cccc3F)nc2n1`: the result was inactive. In the case of `C[N+]1(C)CCCCC1`, the outcome was inactive. For the molecule `CCCOc1nn(C(=O)NS(=O)(=O)c2ccccc2C(=O)OC)c(=O)n1C`, the outcome was inactive. Consider `Nc1nc(N)nc(NC2CC2)n1`, for which the outcome was inactive.

As for `Nc1c(Cl)cc([N+](=O)[O-])cc1Cl`, the outcome was inactive. Take `CCc1cccc(CC)c1N(COC)C(=O)CCl`: the outcome was inactive.

On to `CCCSP(=O)(OCC)Oc1ccc(Br)cc1Cl` (stereo unspecified), for which the outcome was inactive. Take `S=C1NCCN1`: the outcome was inactive. Regarding `CCOP(=S)(OCC)Oc1ccc([N+](=O)[O-])cc1`, the outcome was inactive. Still for that read-out and setting: the value for `CCC(=O)Nc1ccc(Cl)c(Cl)c1` was “inactive”. `CCCCOC(=O)c1ccccc1C(=O)O`: the outcome was inactive. Still for that read-out and setting: as for `C#CC(C)(C)NC(=O)c1cc(Cl)cc(Cl)c1`, the entry is “inactive”. The same measure, in the same setting: as for `COc1cc(OC)nc(Sc2cccc(Cl)c2C(=O)O)n1`, the entry is “inactive”.
